High-throughput results as filed in PubChem BioAssay.
SMN2 splice enh = enhancers of SMN2 splice variant expression | HEK293 SMN2-luciferase splicing reporter, luminescence, 30-36 h | Potency, µM (highest dose often 46.1 µM), actives largely listed as activators | 2.8% of 210,000 active; note: nearly all actives have a fitted effect of over 55% in size
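qHTS luciferase splicing reporter: luminescence rises when SMN2 exon 7 is included in transfected HEK293 cells. Compound exposure lasted 30-36 h at 37C, with 4.5 mM final sodium butyrate as control, followed by a ONE-Glo read.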
FLuc modulator = inhibits or activates purified firefly luciferase, miR-21 counter-screen. P08659. purified FLuc, Km substrates, luminescence inhibition. Potency, µM (highest dose often 57.5 µM), usual class: inhibitors. 6.9% of 360,000 active; note: nearly all actives have a fitted effect of over 55% in size
Target sequence (P08659 whole entry, looked up): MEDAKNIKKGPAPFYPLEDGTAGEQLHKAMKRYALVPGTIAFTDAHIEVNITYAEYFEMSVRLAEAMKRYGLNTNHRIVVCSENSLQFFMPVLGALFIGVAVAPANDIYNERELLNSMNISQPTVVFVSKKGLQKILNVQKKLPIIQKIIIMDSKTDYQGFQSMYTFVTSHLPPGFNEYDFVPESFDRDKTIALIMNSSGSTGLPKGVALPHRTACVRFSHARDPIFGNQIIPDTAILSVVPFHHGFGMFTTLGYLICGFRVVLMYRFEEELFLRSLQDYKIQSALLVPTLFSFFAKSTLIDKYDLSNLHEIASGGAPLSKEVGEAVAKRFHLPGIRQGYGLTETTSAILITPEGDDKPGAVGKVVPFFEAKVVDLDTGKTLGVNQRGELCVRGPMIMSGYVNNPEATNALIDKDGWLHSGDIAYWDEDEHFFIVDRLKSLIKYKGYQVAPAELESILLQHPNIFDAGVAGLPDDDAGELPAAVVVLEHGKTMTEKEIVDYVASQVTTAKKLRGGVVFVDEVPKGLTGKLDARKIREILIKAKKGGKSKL
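Biochemical qHTS of compounds, final roughly 60 µM downward over six points, against 10 nM purified firefly luciferase using Km concentrations of substrates (10 uM D-luciferin, 10 uM ATP) in Tris acetate pH 7.5 buffer; luminescence output.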
Rab9 prom act = activators of Rab9 promoter | Huh7 Rab9 promoter-luciferase reporter, luminescence, 24 h | Potency, µM (top dose mostly 9.22 µM), actives largely listed as activators | 2.8% of 320,000 active | AID 485297; note: nearly all actives have a fitted effect of over 60% in size
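Huh7 cells stably carrying a Rab9 promoter-luciferase reporter, 1500 cells per well in OP-MEM I with 10% FBS, treated with compound 24 hours at 37C. Luciferase activity read by luminescence after 10 minutes with Amplite reagent.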
NPC1 prom act = NPC1 promoter activation; Huh7 NPC1 promoter luciferase reporter, 24 h; Potency, µM (doses to about 9.22 µM), usual class: activators; 2.4% of 320,000 active; AID 485313; note: nearly all actives have a fitted effect of over 60% in size
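Cells: Huh7 expressing luciferase under the NPC1 promoter, 1500/well. Seeded 2 h, compound added, incubated 24 h at 37 °C. Luciferase reagent, 10 min ambient, then luminescence.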
Luc counter = Kinase-Glo luciferase inhibition (counter-screen). Q27757. Kinase-Glo luciferase, ATP luminescence, 8 min. Potency, µM (series often up to 38.3 µM), hits mostly inhibitors. 0.28% of 200,000 active. AID 1379; note: nearly all actives have a fitted effect of over 60% in size
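Luminescence was the read-out, taken after 8-minute incubation at ambient temperature. Luciferase turned over luciferin with 10 uM ATP in imidazole pH 7.2 buffer containing KCl, MgCl2, Tween 20 and BSA.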
ELG1 genotoxic = induces genotoxicity in HEK293T cells with luciferase-tagged ELG1; 1.3% of 330,000 active; Potency, µM (top dose mostly 46 µM), most hits filed as activators; HEK293T ELG1-luciferase reporter, luminescence, 16 h; AID 504466; note: nearly all actives have a fitted effect of over 60% in size
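Step 1: seed 2,000 HEK293T ELG1-luciferase cells per well. Step 2: add compound or DMSO, incubate 16 hr at 37 °C. Step 3: ONE-Glo, 30 min at room temperature, read luminescence.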
Numbers stand for hits; – = inactive; ? = inconclusive; · = not tested or not shown. Sampled rows, rich in hits. Any-hit rate of the full collection: about 7.3%. Calls come from the whole dose curve; as a rule, active = well fitted curve in the direction sought with a large enough effect; inconclusive = small, poorly fitted or top-dose-only effect, or another doubt; inactive = no such curve, though single readings can be large; an effect the other way counts as inactive or inconclusive.

SMILES	SMN2 splice enh	FLuc modulator	Rab9 prom act	NPC1 prom act	Luc counter	ELG1 genotoxic
COC(=O)c1ccc(NC(=O)c2ccc3nccnc3c2)cc1	·	?	–	–	·	–
O=C(O)CCCC(=O)Nc1ccc2c(c1)oc1ccccc12	·	15.1µM	–	–	·	–
Cc1ccc(-n2c(=O)c3sccc3n(Cc3cc(=O)n4cc(Cl)ccc4n3)c2=O)cc1F	35µM	–	–	–	–	–
Cc1ccc(C(=O)N(CC(C)C)c2nc3ccccc3s2)o1	·	?	–	–	·	–
O=C(O)CCCNc1cc(N2CCC3(CC2)OCCO3)c2noc3c2c1C(=O)c1ccccc1-3	–	11µM	2.2µM	4µM	–	?
Cc1ccc(CNC(=O)c2ccc(Cn3c(SCc4ccccc4F)nc4cccnc43)cc2)cc1	·	6.7µM	·	·	·	·
Cc1ccccc1C(=O)O/N=C(\N)c1ccc([N+](=O)[O-])cc1	·	19µM	?	?	·	?
CCOc1ccccc1/C=C(/C#N)C(N)=O	·	–	–	–	·	–
Cc1ccsc1/C=N/NC(=O)c1sccc1C	11µM	5.4µM	3.2µM	2.5µM	?	?
Cc1nnc(SCC(=O)Nc2nsc(-c3ccc(C(C)(C)C)cc3)n2)s1	11µM	11µM	1.4µM	1.4µM	–	3.3µM
O=C(NCCNC(=O)c1cc(OCC(F)(F)F)ccc1OCC(F)(F)F)Nc1ccc(Cl)cc1	–	?	–	–	–	–
O=C(COc1ccc2ccccc2c1Br)NC(=S)Nc1cccc(CO)c1	?	8.5µM	?	?	–	21µM
O=C1CCCc2nc(N3CCCCC3)sc21	?	?	–	–	–	21µM
CCC(=O)Nc1cccc(NC(=S)NC(=O)c2cccc(C)c2)c1	11µM	?	1.6µM	3.2µM	–	?
O=C(COc1ccc(Cl)cc1Cl)Nc1ccc(Cl)cn1	11.2µM	0.301µM	?	0.447µM	–	1.16µM
CCOCC(=O)Nc1cc(S(=O)(=O)N2CCOCC2)ccc1N1CCCCC1	·	?	–	–	·	–
O=c1cc(-c2ccccc2O)oc2cc(O)cc(O)c12	·	·	·	·	–	·
CCCc1ccc(C(=O)/C=C/N(C)C)cc1	·	5.36µM	1.41µM	1.12µM	·	9.2µM
O=C(Nc1ccsc1C(=O)N1CCCCCC1)c1ccccc1	–	–	–	–	–	–
Oc1ccccc1N1CCN(c2ncnc3scc(-c4ccc(F)cc4)c23)CC1	·	–	–	–	·	–
Clc1ccc(/C=N/c2c(-c3ccco3)nc3ccccn23)cc1	–	15.1µM	?	–	?	?
O=C(CC1CCCCC1)Nc1nc2ccccc2s1	11.2µM	?	1.58µM	1.78µM	–	?
COC(=O)c1cccc(S(=O)(=O)N2CCC(n3nnc4cc(F)ccc43)CC2)c1	–	–	–	–	–	–
Cc1cc(C)cc(NC(=O)c2cc(C)n(Cc3cccs3)c2C)c1	·	0.34µM	0.71µM	1.1µM	·	?
Cn1c2ccccc2c2ncn(CCC3=CCCCC3)c(=O)c21	·	16.9µM	4.47µM	–	·	?
SMILES	SMN2 splice enh	FLuc modulator	Rab9 prom act	NPC1 prom act	Luc counter	ELG1 genotoxic
N#Cc1c(NC(=O)c2ccc(-c3ccccc3[N+](=O)[O-])o2)sc2c1CCCC2	–	11µM	–	–	–	–
CC(=O)Nc1ccc(NC(=O)COc2ccc(Cl)cc2Cl)cc1	·	–	–	–	·	–
O=S(=O)(Nc1ccc2c(c1)OCO2)c1ccc(F)c(F)c1	·	–	–	–	·	–
CCC(=O)c1ccc(OCC(=O)Nc2nn3cnnc3s2)cc1	–	27µM	–	–	–	–
COc1cccc(-c2cc(C(=O)N3CCN(C(c4ccccc4)c4ccccc4)CC3)no2)c1	–	–	–	–	–	–
CCOC(=O)c1sc2nc(-c3ccccc3)ccc2c1N	0.794µM	0.19µM	0.282µM	0.355µM	–	0.517µM
COc1ccc(C2CC(c3ccc4ccccc4c3OC(C)=O)=NN2C(C)=O)cc1 (stereo not drawn)	·	–	4µM	4µM	·	?
Cc1nc(C(C)NC(=O)c2cc(COc3ccc(C)c(C)c3)on2)c(C)s1 (stereo not drawn)	·	9.5µM	3.2µM	2.8µM	·	?
COc1ccc(NC(=O)CC2C(=O)N(c3cccc(C)c3)C(=O)N2Cc2cccnc2)cc1 (stereo not drawn)	·	–	·	·	·	·
O=[N+]([O-])c1ccc(-c2nc(C(Cl)Cl)c3ccccc3n2)cc1	·	–	–	–	·	–
CC(=NC1CCCC1)c1c(C)[nH]n(-c2nc3ccccc3s2)c1=O	?	3.38µM	?	?	–	?
COc1ccc(CNS(=O)(=O)c2ccc3c(c2)N(C)CCO3)cc1	·	–	–	–	·	–
O=C(Oc1ccc(C(=S)N2CCC(O)CC2)cc1)c1ccc(Cl)cc1	–	5.4µM	–	–	–	–
O=S(=O)(Nc1cccc(-c2ccc(N3CCCCCC3)nn2)c1)c1ccc(C(F)(F)F)cc1	·	9.53µM	?	–	·	?
O=C(NC(=S)Nc1ccccc1)c1ccc(Br)o1	22.4µM	13.5µM	?	?	–	?
COc1cccc(/C=C2\CCC(C3CCCC3)C2=O)c1 (stereo not drawn)	·	1.7µM	?	?	·	?
CCc1nc(Nc2ccccc2O)c2oc3ccccc3c2n1	·	–	–	?	·	–
O=C(NCc1ccccc1)C(c1cccnc1)N(C(=O)c1ccccn1)c1ccc(F)cc1 (stereo not drawn)	·	–	–	–	·	–
Cc1ccc(CSc2nc3cccnc3n2Cc2ccc(C(=O)NCc3ccco3)cc2)cc1	·	0.6µM	·	·	·	·
Cc1ccccc1Nc1nc(N)nc(COC(=O)c2cccc(S(=O)(=O)N(C)c3ccccc3)c2)n1	–	–	–	–	–	–
COc1ccc(NC(=O)Nc2ccc3nccnc3c2)cc1	?	4.3µM	0.4µM	3.2µM	–	–
COCCNC(=O)CCc1ccc(S(=O)(=O)Nc2ccc(C)cc2)cc1	–	–	–	–	–	–
CCN1CCN(C(c2cccs2)C(C)NC(=O)C(C)C)CC1 (stereo not drawn)	–	–	–	–	–	–
O=c1[nH]c(-c2cccnc2)nc2ccccc12	–	–	–	–	–	–
Cc1cccc(/C(N)=N/OC(=O)CCc2ccccc2)c1	·	21µM	?	–	·	–
SMILES	SMN2 splice enh	FLuc modulator	Rab9 prom act	NPC1 prom act	Luc counter	ELG1 genotoxic
COc1cccc(-c2ccc(SCc3ccccn3)nn2)c1	11µM	11µM	2.8µM	3.5µM	–	?
Cc1ccc(OCC(=O)N2CCN(S(=O)(=O)c3ccccc3[N+](=O)[O-])CC2)cc1	–	–	–	–	–	–
CCCN1CCC(=NNC(=O)c2ccc(Br)o2)CC1	–	–	–	–	–	–
O=C(COC(=O)c1n[nH]c2ccccc12)c1cc(F)ccc1F	–	?	–	–	–	–
COc1cccc(-c2nn(-c3ccccc3)cc2/C=C(/NC(=O)c2ccccc2)C(=O)O)c1	·	27µM	–	–	·	–
O=C(c1ccc(CS(=O)(=O)c2c(Cl)cccc2Cl)o1)N1CCN(c2ccccn2)CC1	–	–	–	–	–	–
COc1ccc(C(=O)c2c[nH]c3ccccc23)cc1	?	3.38µM	·	·	–	·
O=C(NCc1cccs1)c1cc(-c2cccc(Cl)c2)on1	–	–	?	–	–	?
COc1ccc(-c2ncc3ccccn23)cc1	?	?	?	–	–	–
CCN(CC)C(=O)c1ccc(-c2nnc(OC)c3ccccc23)cc1	·	–	–	–	·	–
O=c1c(-c2ccc(O)cc2)coc2cc(OC3OC(CO)C(O)C(O)C3O)ccc12 (stereo not drawn)	?	?	?	3.2µM	–	16µM
